# Among all 7,900 compounds or so, about 400 (5.1%) showed an effect of 50% or more. Shown is part of a subset that was picked to be rich in strong results.
# Target: Parkinson's disease protein 7 (PARK7/DJ1) (human, UniProt Q99497)
# Test: primary screen, percent inhibition; read as competition with a fluorescent probe by fluorescence polarization; higher = more effect of the substance
# Settings: 100 µM
# Method in brief: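 Covalent fragments at 100 μM final were incubated 2 h with 0.2 μM PARK7, then 20 nM probe JYQ-107 added for a further 2 h. Fluorescence polarization read at 480/520 nm; relative FP loss versus reference controls gave remaining enzyme activity.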
# Chain of Parkinson's disease protein 7 (PARK7/DJ1) (Q99497 whole entry, looked up): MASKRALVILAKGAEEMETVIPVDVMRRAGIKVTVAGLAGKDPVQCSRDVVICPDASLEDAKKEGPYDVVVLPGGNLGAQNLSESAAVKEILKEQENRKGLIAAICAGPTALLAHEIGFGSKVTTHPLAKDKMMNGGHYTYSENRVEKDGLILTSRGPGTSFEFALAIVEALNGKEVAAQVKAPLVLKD
row,Compound,Inhibition %
1,Cc1ccc(CN(C)C(=O)CCl)c(C)c1,65.7%
2,O=C(CCl)NCc1ccc2c(c1)OCO2,14%
3,Clc1ccccc1COCC1CO1 (stereo not shown),9.97%
4,Cc1cc(C(=O)Nc2cccc(S(=O)(=O)F)c2)nn1C(C)(C)C,32.8%
5,O=C(CCl)NC(=O)NC12CC3CC(CC(C3)C1)C2,0.699%
6,Cc1occc1-c1nnc(SC2CCOC2=O)n1C (stereo not shown),12.4%
7,C=CC(=O)N(C)C1C(C)CCCC1C (stereo not shown),5.45%
8,C=CS(=O)(=O)Nc1ccccc1,6.78%
9,CC(C)Cn1c(S)nc2ncccc2c1=O,6.75%
10,Cc1cccc(-n2nnnc2SC2CC(C)OC2=O)c1 (stereo not shown),3.51%
11,N#Cc1[nH]c2ccccc2c1N,72.9%
12,CN(CCC1CCOCC1)c1nc2ccccn2c1C#N,5.08%
13,C=CC(=O)N(C1CC1)C1CCS(=O)(=O)C1 (stereo not shown),10.3%
14,O=c1c2ccccc2ccn1CCS(=O)(=O)F,95.1%
15,O=C(CCl)Nc1ccc(-c2ccccc2)cc1,4.3%
16,Cl.O=C(CCl)N1CCN(Cc2ccccc2)CC1,7.64%
17,Cn1cccc1C(=O)CCl,8.03%
18,CC1(C)OB(Cc2cc(F)cc(F)c2)OC1(C)C,6.97%
19,C=CC(=O)N1CCOCC1c1c(C)nn(C)c1C (stereo not shown),12.6%
20,CN(Cc1ccco1)C(=O)CCl,53%
21,Cc1nn(C)c(Cl)c1C=CC(=O)N1CCNC(C)C1.Cl (stereo not shown),11%
22,CCN1CCN(c2oc(C3CC3)nc2C#N)CC1,1.62%
23,Cc1cccc(-n2cc(C(=O)CCl)nn2)c1,95.4%
24,CC1(C)OC1c1ccccc1 (stereo not shown),13.4%
25,N#CC(=Cc1ccc(-c2ccc(Cl)cc2Cl)o1)C(N)=O,3.17%
26,C=CC(=O)Nc1ccc2nc(C(F)(F)F)oc2c1,20.1%

row,Compound,Inhibition %
1,CC(CNc1nccnc1C#N)c1ccc(F)c(F)c1 (stereo not shown),22.4%
2,Cc1cccnc1S,12.6%
3,C=CC(=O)N1c2cc(OC)ccc2NC(=O)C1C (stereo not shown),9.84%
4,Cc1ccc(NC(=O)CCl)cc1C,34.8%
5,CC(=O)N1CCc2sc(C(=O)CCl)cc2C1,73.5%
6,C=CC(=O)NC1COC(C2CC2)C1 (stereo not shown),4.28%
7,CCn1nc2c(cc1=O)CN(C1CC(C)OC1=O)CC2 (stereo not shown),61.4%
8,CS(=O)(=O)c1ccc(NC(=O)CCl)cc1,51.8%
9,O=C(O)c1ccc(CS)cc1,17.3%
10,CCC1(C)NC(=O)N(NC(=O)CCl)C1=O (stereo not shown),9.56%
11,C=CC(=O)N1CCC(OC)C(C)C1 (stereo not shown),4.37%
12,C=CC(=O)N1CC(S(=O)(=O)c2ccccc2F)C1,5.39%
13,N#CC(=Cc1ccc(F)cc1)C(=O)O,2.9%
14,O=C(O)Cc1ccc(NC(=O)CCl)cc1,43.8%
15,O=C(O)CC1OB(O)c2ccccc21 (stereo not shown),0.686%
16,CC1(C)C(=O)NC1C1CCN(CC(C)(O)C(F)(F)F)CC1 (stereo not shown),6.49%
17,O=C(CCl)c1ccccc1,56.6%
18,C=CC(=O)NCCc1nc2c(C)cccc2o1,9.51%
19,C=CC(=O)NC1CCN(C2CCOC2)CC1 (stereo not shown),22%
20,O=C1CCN1c1ccc(O)cc1,5.37%
21,CC(=O)Nc1cccc2c1CCN(C1CC(C)OC1=O)C2 (stereo not shown),1.86%
22,C=CC(=O)Nc1cccc2c1CCN(S(C)(=O)=O)C2,3.82%
23,Cc1cc(C(=O)CCl)c(C)n1Cc1ccco1,54.9%
24,CC(NC(=O)CCl)c1ccc(Cl)cc1 (stereo not shown),6.77%
25,CCCn1nc2c(cc1=O)CN(C1CC(C)OC1=O)CC2 (stereo not shown),86.8%
26,O=C(CCl)Nc1ccc(N2CCCCCC2)cc1,99.5%

row,Compound,Inhibition %
1,O=C(CCCl)N1CCN(c2ccccn2)CC1,12.9%
2,O=C(NCC1CCCC1)n1ccnc1,40.7%
3,O=C(c1cccs1)N1CCC(CS(=O)(=O)F)CC1,35.6%
4,CC(=O)Nc1cccc(NC(=O)CCl)c1,19.2%
5,O=C(CCl)NCc1ccc(Cl)cc1,2.75%
6,O=C(CCl)NNC(=O)C1CC1,1.1%
7,C=CC(=O)NC(C)c1cnn(C)c1 (stereo not shown),5.67%
8,O=C(NNS(=O)(=O)c1ccc(S(=O)(=O)F)cc1)C1CCC1,10.2%
9,O=C(CCl)NCC1CCOC1 (stereo not shown),8.14%
10,C=CC(=O)N1C[C@H](F)C[C@H]1C(=O)N1CCOCC1,10.5%
11,Cn1nccc1NS(=O)(=O)c1cccc(S(=O)(=O)F)c1,89.5%
12,N#CC(=Cc1ccc(O)c(O)c1)c1ccccn1,3.18%
13,O=S(=O)(F)CCc1ccccc1,4.21%
14,Sc1nc2ccccc2nc1S,8.25%
15,CS(=O)(=O)c1cccnc1C#N,5.26%
16,O=C1SCCN1CN1CCN(c2ccccc2F)CC1,3.81%
17,C=CC(=O)Nc1cnc2c(C)cccn12,8.53%
18,OC1(C2CO2)CCCC1 (stereo not shown),3.59%
19,Cc1noc(C)c1CNC(=O)CCl,46.7%
20,O=C(CCl)Nc1ccc2c(c1)OC(F)(F)O2,37.9%
21,CCN(C(=O)CCl)c1ccccc1,44.6%
22,CNC(=O)c1cc(C(=O)CCl)cn1C,5.61%
23,O=C(NCc1ccccc1)N1CCCCC1C1OCCO1 (stereo not shown),6.92%
24,C=CC(=O)NCC1CCCSC1 (stereo not shown),13.8%
25,Cc1ccc(S(=O)(=O)F)cc1,2.62%
26,O=C(CCl)NC(=O)c1ccc(OC(F)F)cc1,28.9%

row,Compound,Inhibition %
1,CCN(CCC#N)S(=O)(=O)C=Cc1ccccc1Cl,6.99%
2,C=CC(=O)N1C[C@@]2(C)CS(=O)(=O)C[C@@]2(C)C1,5.67%
3,NS(=O)(=O)c1ccc2c(c1)CCN2C(=O)CCl,83.1%
4,OB(O)c1ccccc1OCC1CCOC1 (stereo not shown),5.05%
5,O=C(CCl)Nc1ccccc1N1CCCC1=O,-0.367%
6,Cc1cc(F)c(C(=O)CCl)cc1F,5.49%
7,C=CC(=O)NCC1(C)CCOCC1,4.38%
8,Cc1cc(SC#N)cc(C)c1NC(=O)CCl,4.28%
9,CC1(C)OB(c2cncc(NS(=O)(=O)c3ccccc3)c2)OC1(C)C,8.59%
10,Cl.NCC1OB(O)c2ccccc21 (stereo not shown),3.67%
11,C=CC(=O)N(C)CC(=O)Nc1csc(C)n1,7.47%
12,Cc1ccc(NC(=O)CCl)cc1S(=O)(=O)N(C)C,10.4%
13,O=C(CCl)Nc1ccc(Cl)cc1,60.3%
14,O=C(O)c1nccnc1S,83.1%
15,Cc1ccc(NC(=O)CCl)cc1Br,75%
16,O=c1onc(-c2cccnc2)n1Cc1cc(F)cc(F)c1,16.6%
17,C=CC(=O)NCCc1cnn(C)c1,3.91%
18,C=CC(=O)N1CCC(c2nc(C(F)(F)F)c[nH]2)CC1,0.0839%
19,Cc1ccc(NC(=O)CN2CCSC2=O)cc1F,3.32%
20,Cc1sc(NC(=O)CCl)c(C)c1C,56.3%
21,O=S(=O)(F)c1cccc(CO)c1,96.8%
22,COc1ccc(NS(=O)(=O)C=Cc2ccccc2)cc1,1.18%
23,Cc1cnc2ccccc2c1S(=O)(=O)F,95.2%
24,N#CC(=Cc1ccc(N2CCOCC2)cc1)C(N)=O,12.7%
25,COCCNC(=O)C(C#N)=Cc1c(Cl)cccc1Cl,2.17%
26,O=C(CCCl)N1CCc2sccc2C1,33.2%

row,Compound,Inhibition %
1,Cc1ccc(C(=O)O)cc1S(=O)(=O)F,99.4%
2,Nc1nccnc1S,26.8%
3,O=C(CCl)Nc1ccc2c(c1)CCC2,57.8%
4,N#Cc1nc(-c2ccco2)oc1N1CCN(C(=O)CCl)CC1,51.4%
5,CN(C)C(=O)Oc1ccc2c(c1)OCO2,-4.08%
6,O=C(CCl)Nc1ccccc1C(=O)Nc1ccc(F)cc1,6.28%
7,ClCCc1cscn1,5.31%
8,O=C(CS)Nc1ccc(F)cc1,5.25%
9,N#Cc1ccc(NS(=O)(=O)C=Cc2ccccc2)cc1,10.5%
10,CC1(C)OB(c2cccc(OCCN3CCCCC3)c2)OC1(C)C,-0.0143%
11,N#Cc1ccc(S(=O)(=O)F)cc1,60.6%
12,Cc1nc(NS(=O)(=O)c2ccc(S(=O)(=O)F)cc2)no1,22.7%
13,CN(Cc1ccc(Cl)cc1)C(=O)CCl,48.5%
14,N#Cc1ccc2[nH]ccc2n1,18.7%
15,O=C(CCl)N1CCN(C(=O)Nc2ccccc2)CC1,64.2%
16,COC(=O)c1cc([N+](=O)[O-])cc(B2OC(C)(C)C(C)(C)O2)c1C,12.9%
17,Cc1cc(C)nc(C#N)c1,9.14%
18,O=C(CCCl)Nc1ccc(S(=O)(=O)N2CCCC2)cc1,3.33%
19,CS(=O)(=O)c1ccc(C(=O)CCl)cc1,87.3%
20,Cc1ccc(Oc2ccc(NC(=O)CCl)cc2)cc1,36.3%
21,C=CC(=O)N1CCC(c2ccco2)CC1,8.73%
22,C=CC(=O)N1CCC(CC(=O)NC)CC1,5.8%
23,Cn1c(=O)ccn(CC(=O)Nc2cccc(S(=O)(=O)F)c2)c1=O,99.6%

# From article PMC9574860, “Chemical Toolkit for PARK7: Potent, Selective, and High-Throughput” (Journal of Medicinal Chemistry, 2022)
